Screens deposited in PubChem BioAssay by Broad Institute.
ROS inducer = raises reactive oxygen species in U2OS cancer cells; 46,000 tested, 2% active; U2OS ROS induction, H2DCF-DA fluorescence; ROS induction (% of piperlongumine), % at 10 µM; in the data active = ROS induction above about 79%, passing the limit was not always enough; inconclusive = no clear call, values can overlap the other calls
PD-1 reversal = reversal of PD-1 mediated T-cell inhibition; activation, % (no concentration beside the values); primary human CD4 T cells, PD-L1 beads, CellTiter-Glo 96 h; 29,000 tested, under 10 active; call rule not given here
NOMO-1 viab = STK33 inhibitor candidate reducing NOMO-1 cell viability; NOMO-1 AML viability, CellTiter-Glo luminescence, 72 h; 37,000 tested, 7.5% active; AID 2330; inhibition, % (no concentration beside the values); in the data active = inhibition above about 80%; inconclusive = no clear call, values can overlap the other calls
Numbers stand for hits; i = inactive; ? = inconclusive; nt = no result shown. The sample as a whole holds a higher share of hits than the screen did.

SMILES	ROS inducer	PD-1 reversal	NOMO-1 viab
Nc1ncnc(Sc2nc3ccccc3s2)c1[N+](=O)[O-]	99.7	i	113.6
CC1(C)CC[C@]2(C(=O)O[C@@H]3O[C@H](CO)[C@@H](O)[C@H](O)[C@H]3O)CC[C@]3(C)C(=CCC4[C@@]5(C)CC[C@H](O[C@@H]6O[C@H](CO)[C@@H](O)[C@H](O[C@@H]7O[C@H](CO)[C@@H](O)[C@H](O)[C@H]7O)[C@H]6O[C@@H]6O[C@H](CO)[C@H](O)[C@H](O)[C@H]6O)C(C)(C)C5CC[C@]43C)[C@@H]2C1 (some centres undefined)	i	nt	nt
CCCNC(=O)c1cnn2c(C)c(Cc3ccccc3)c(C)nc12	i	nt	nt
COC(=O)c1ccc(NC(=O)CSC(=S)N2CCOCC2)cc1	i	i	i
COC(=O)c1ccc(-c2ccco2)n1Cc1nc(-c2ccccc2F)oc1C	i	nt	nt
COc1ccc(NC(=O)N(C)C[C@@H]2Oc3c(NC(=O)C4CC4)cccc3C(=O)N([C@@H](C)CO)C[C@H]2C)cc1	87	i	i
Cc1ccc(C(=O)CN(Cc2ccccc2)c2ccccc2)cc1	i	nt	nt
COc1ccc(CN(C)C[C@H]2Oc3ccc(NS(=O)(=O)c4ccc(OC)cc4)cc3CC(=O)N([C@H](C)CO)C[C@H]2C)cc1	i	nt	i
C[C@@H]1CN([C@H](C)CO)C(=O)c2cccc(NC(=O)c3nc4ccccc4s3)c2O[C@H]1CN(C)Cc1ccc(C(F)(F)F)cc1	i	i	101
CC(C)NC(=O)Nc1cccc2c1O[C@H](CN(C)Cc1ccc(C(=O)Nc3ccccc3N)cc1)[C@H](C)CN([C@H](C)CO)C2=O	i	i	119
Cc1oc(S(=O)(=O)N2CCCC2)cc1C(=O)NCCN1CCNC1=O	i	nt	nt
Cc1cc(C(=O)Nc2cccc3c2O[C@@H](CN(C)Cc2ccc(C(=O)Nc4ccccc4N)cc2)[C@H](C)CN([C@H](C)CO)C3=O)n(C)n1	i	i	i
O=c1c2ccccc2n(Cc2ccccc2)c(=O)n1-c1cccc(Cl)c1	i	nt	nt
COc1ccc(S(=O)(=O)Nc2cncc(C(=O)Nc3ccc(C(F)(F)F)cc3)c2)cc1	i	nt	nt
CCOC(CCn1c(SC)nc2c(sc3ccccc32)c1=O)OCC	i	nt	nt
C=CCNC(=O)[C@H]1[C@@H]2C(=O)O[C@@H](c3ccccc3)[C@@H](c3ccccc3)N2[C@@H](c2ccccc2OCCO)[C@]12C(=O)N(C(=O)OCCOC)c1ccccc12	178	nt	nt
O=C(CC1Sc2ncnn2C1=O)Nc1ccc(Cl)cc1 (centres undefined)	nt	nt	107
C[C@H](CO)N1C[C@H](C)[C@H](CN(C)Cc2ccc(Oc3ccccc3)cc2)Oc2c(NC(=O)c3nc4ccccc4s3)cccc2C1=O	i	i	i
COc1cccc(OCc2nc(-c3ccc(OC)c(OC)c3)no2)c1	nt	nt	i
COc1cccc(NC(=O)c2ccc(OC)c(OC)c2)c1	i	i	i
CC(C)CCCC(C)(O)c1ccc(C(=O)O)cc1O (centres undefined)	i	i	i
COc1ccc(-n2cc(C(=O)NCCN3CCc4ccccc4C3)c3ccccc3c2=O)cc1	i	nt	nt
COc1ccc(NC(=O)Nc2ccc3c(c2)C(=O)N([C@H](C)CO)C[C@H](C)[C@H](CN(C)Cc2ccc(Cl)c(Cl)c2)O3)cc1	i	i	108.9
C[C@H](CO)N1C[C@H](C)[C@H](CN(C)S(=O)(=O)c2ccc(Cl)cc2)Oc2ccc(NC(=O)Cn3cnnn3)cc2CC1=O	126	i	i
CCOC(=O)C1=C(C2CC=CCC2)NC(=S)NC1C (centres undefined)	i	nt	nt
SMILES	ROS inducer	PD-1 reversal	NOMO-1 viab
C[C@H](CO)N1C[C@H](C)[C@H](CN(C)Cc2ccc(-c3ccccc3)cc2)Oc2ccc(NC(=O)Nc3ccc(F)cc3)cc2C1=O	i	i	104.1
COc1ccc(/C=C2\SC(N)=NC2=O)cc1O	i	nt	nt
C[C@@H]1CN([C@H](C)CO)C(=O)c2cc(NC(=O)Nc3ccc(C(F)(F)F)cc3)ccc2O[C@@H]1CN(C)CC1CCCCC1	i	i	126
C[C@H]1CN([C@@H](C)CO)C(=O)c2cccc(NC(=O)Nc3ccccc3)c2O[C@@H]1CN(C)Cc1ccccc1	i	nt	i
Cc1noc(C)c1CSc1nc2[nH]ncc2c(=O)n1-c1ccccc1	nt	nt	108
CN(C)CC(O)Cn1c2ccc(Br)cc2c2cc(Br)ccc21 (centres undefined)	i	nt	113.7
Cc1ccc(S(=O)(=O)N(C)C[C@H]2Oc3ccc(NC(=O)Cn4cnnn4)cc3CC(=O)N([C@@H](C)CO)C[C@@H]2C)cc1	i	i	i
COc1ccc(N=Cc2c(O)ccc3oc4c(c23)CCCC4)cc1	i	i	99
Cc1cc(-c2ccccc2)nc(SCc2ccccc2)c1C#N	i	nt	nt
CCCNC(=O)c1[nH]c2ccccc2c1Sc1ccc(Cl)cc1	i	nt	nt
N#Cc1c(-c2ccccc2)cc(-c2ccccc2)nc1SCC(O)CS(=O)Cc1ccccc1 (centres undefined)	144	nt	nt
O=C(CSc1ncnc2sc(-c3ccccc3)cc12)c1ccc2c(c1)OCCO2	i	i	i
CC(NC(=O)Cn1cc(C(=O)C2CCCCC2)c2ccccc21)c1ccccc1 (centres undefined)	i	nt	nt
COc1ccc(CN(C)C[C@@H]2Oc3ccc(NS(=O)(=O)c4ccc(F)cc4)cc3CC(=O)N([C@H](C)CO)C[C@H]2C)cc1	i	nt	i
Cc1ccc(Nc2nc(N)nc(COc3cccc4cccnc34)n2)cc1	i	i	111
CS(=O)(=O)c1sc(C(=O)O)c2c1C=CCC2	i	i	i
Cc1ccc(C(=O)CC2(O)C(=O)N(CC(N)=O)c3ccccc32)s1 (centres undefined)	i	i	i
NC(=O)c1c(NC(=S)NC(=O)c2ccccc2Cl)sc2c1CCCC2	i	nt	nt
Cc1ccc(S(=O)(=O)Nc2cccc3c2O[C@@H](CN(C)C(=O)NC2CCCCC2)[C@@H](C)CN([C@H](C)CO)C3=O)cc1	i	i	100
C=CCc1ccccc1OCC(O)Cn1c2ccccc2c2ccccc21 (centres undefined)	i	nt	nt
COc1ccc(CN(C)C[C@@H]2OCCCC[C@@H](C)Oc3ccc(NC(=O)Nc4ccc(OC)cc4)cc3C(=O)N([C@H](C)CO)C[C@@H]2C)cc1	i	i	i
Cc1ccc(S(=O)(=O)N(C)C[C@H]2Oc3c(NC(=O)Nc4ccc(F)cc4)cccc3C(=O)N([C@@H](C)CO)C[C@@H]2C)cc1	i	i	i
COc1ccc(NC(=O)Nc2ccc3c(c2)CC(=O)N([C@@H](C)CO)C[C@H](C)[C@H](CN(C)Cc2ccncc2)O3)cc1	i	i	i
CCOC(=O)c1c(NC(=O)CN2C(=O)S/C(=C/c3ccc(F)cc3)C2=O)sc2c1CCCC2	i	nt	nt
Cc1cc(C(=O)Nc2cccc3c2O[C@H](CN(C)Cc2ccc(C(=O)Nc4ccccc4N)cc2)[C@H](C)CN([C@H](C)CO)C3=O)n(C)n1	i	i	127
SMILES	ROS inducer	PD-1 reversal	NOMO-1 viab
C=CCNC(=O)[C@H]1[C@@H]2C(=O)O[C@@H](c3ccccc3)[C@@H](c3ccccc3)N2[C@@H](c2ccc(O)cc2)[C@]12C(=O)Nc1ccc(C#CCCO)cc12	i	nt	nt
CCC(C)c1ccc(NC(=S)NC(=O)c2ccco2)cc1 (centres undefined)	i	nt	nt
COc1ccc(NC(=O)Nc2ccc3c(c2)CC(=O)N([C@@H](C)CO)C[C@H](C)[C@H](CN(C)Cc2ccc(Cl)c(Cl)c2)O3)cc1	i	i	113
COC(=O)CCC(=O)c1cc(C(C)(C)C)sc1C(C)(C)C	i	nt	nt
COc1ccccc1-c1nn(CCC(=O)NCCc2ccc(Cl)cc2)c2nc(C)cc(C)c12	i	nt	nt
Cc1ccc(S(=O)(=O)N(C)C[C@H]2Oc3c(NC(=O)Nc4ccc(C(F)(F)F)cc4)cccc3C(=O)N([C@@H](C)CO)C[C@@H]2C)cc1	i	i	i
COc1cc(CN(C)C)c(O)c(CN(C)C)c1	i	nt	nt
